Assay [1] can be described thus: E. coli DRC41 culture turbidity changes, primary screen, E. coli filamentation inducer project, strain DRC41, OD650, 48 h (AID 1152).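 Also: E. coli MC1000 strain DRC41 lacking acrAB efflux pump and sulA.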 Conditions: E. coli DRC41 (acrAB sulA), higher = more signal, called active from +8 up or from −8 down.
Assay [2] can be described thus: small-molecule binders of probe aLefty1, primary screen, biochemical, small-molecule microarray, 635/667 nm fluorescence (AID 1153).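 Also: score merges spot fluorescence with signal-to-noise ratio from the scanned slide images.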 The following applies: higher = more signal.
The nature of assay [3]: PSAC antagonists in infected red cells, primary screen, cell-based, P. falciparum Indochina, OD700, 1 h (AID 1154). The following applies: P. falciparum Indochina infected RBC osmotic lysis, higher = more signal, called active from +8 up or from −8 down.
Assay [4] in a line: PSAC antagonists in infected red cells, primary screen, cell-based, P. falciparum Indochina, OD700, 2 h (AID 1155).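 Also: lysis reports solute entry through the parasite surface anion channel PSAC; channel blockers reduce lysis of infected cells.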 Conditions: P. falciparum Indochina infected erythrocytes, osmotic lysis OD700; higher = more signal, called active from +8 up or from −8 down.
The nature of assay [5]: osmotic lysis modulators in infected erythrocytes, primary screen, PSAC antagonist project, cell-based, P. falciparum Indochina, OD700, 3 h (AID 1156). Conditions: higher = more signal, called active from +8 up or from −8 down.
Assay [6] in a line: PSAC antagonists in infected red cells, primary screen, cell-based, P. falciparum Indochina, OD700, 18 h (AID 1157). Conditions: P. falciparum Indochina infected erythrocytes, osmotic lysis OD700, 18 h; higher = more signal, called active from +8 up or from −8 down.
Assay [7] is described as follows: modulators of S6 phosphorylation in cells, primary screen, cell-based, A549, cytoblot, luminescence, serum-stimulated (AID 1158).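 Also: serum-stimulated A549 lung adenocarcinoma cells; signal is phosphorylated S6 detected by cytoblot immunostaining with HRP secondary.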 Conditions: A549 phospho-S6 cytoblot, 5 h, higher = more signal.
Assay [8] addresses NADPH oxidase 2 (Homo sapiens) (UniProt P04839). Kind of assay: NOX2-dependent H2O2 signal modulators, primary screen, NOX inhibitor project, cell-based, HEK293-NOX2, PMA-stimulated, Amplex Red fluorescence (AID 1159). Also: test concentration not given here. The following applies: 45 min, higher = more signal, called active from +8 up or from −8 down.
Assay [9] concerns the target NADPH oxidase 4 (Homo sapiens) (UniProt Q9NPH5). Kind of assay: NOX4-dependent H2O2 signal modulators, primary screen, NOX inhibitor project, cell-based, HEK293-NOX4, tetracycline-induced, Amplex Red fluorescence (AID 1160). Conditions: 45 min, higher = more signal, called active from +8 up or from −8 down.
Assay [10] concerns the target NADPH oxidase 5 (Homo sapiens) (UniProt Q96PH1). The assay can be described thus: NOX5-dependent H2O2 signal modulators, primary screen, NOX inhibitor project, cell-based, HEK293-NOX5, Amplex Red fluorescence (AID 1161). Conditions: HEK293-NOX5, ionomycin, 45 min, higher = more signal.

The source made the active and inactive calls.

Chain of NADPH oxidase 4 (Homo sapiens) (Q9NPH5 whole entry, looked up): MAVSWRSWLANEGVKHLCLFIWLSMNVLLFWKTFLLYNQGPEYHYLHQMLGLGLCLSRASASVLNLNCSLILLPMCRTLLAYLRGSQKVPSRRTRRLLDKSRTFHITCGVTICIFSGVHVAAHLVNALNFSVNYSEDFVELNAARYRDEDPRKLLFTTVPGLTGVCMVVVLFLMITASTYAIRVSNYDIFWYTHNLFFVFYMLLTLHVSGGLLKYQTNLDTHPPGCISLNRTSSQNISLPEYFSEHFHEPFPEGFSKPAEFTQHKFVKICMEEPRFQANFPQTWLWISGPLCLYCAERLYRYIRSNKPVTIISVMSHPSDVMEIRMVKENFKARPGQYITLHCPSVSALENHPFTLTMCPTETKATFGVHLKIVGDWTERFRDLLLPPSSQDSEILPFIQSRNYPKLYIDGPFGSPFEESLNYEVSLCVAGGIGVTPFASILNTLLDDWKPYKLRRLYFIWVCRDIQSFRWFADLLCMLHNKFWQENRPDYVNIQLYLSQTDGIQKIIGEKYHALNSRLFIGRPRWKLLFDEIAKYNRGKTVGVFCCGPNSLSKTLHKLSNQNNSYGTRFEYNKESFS
Chain of NADPH oxidase 5 (Homo sapiens) (Q96PH1 whole entry, looked up): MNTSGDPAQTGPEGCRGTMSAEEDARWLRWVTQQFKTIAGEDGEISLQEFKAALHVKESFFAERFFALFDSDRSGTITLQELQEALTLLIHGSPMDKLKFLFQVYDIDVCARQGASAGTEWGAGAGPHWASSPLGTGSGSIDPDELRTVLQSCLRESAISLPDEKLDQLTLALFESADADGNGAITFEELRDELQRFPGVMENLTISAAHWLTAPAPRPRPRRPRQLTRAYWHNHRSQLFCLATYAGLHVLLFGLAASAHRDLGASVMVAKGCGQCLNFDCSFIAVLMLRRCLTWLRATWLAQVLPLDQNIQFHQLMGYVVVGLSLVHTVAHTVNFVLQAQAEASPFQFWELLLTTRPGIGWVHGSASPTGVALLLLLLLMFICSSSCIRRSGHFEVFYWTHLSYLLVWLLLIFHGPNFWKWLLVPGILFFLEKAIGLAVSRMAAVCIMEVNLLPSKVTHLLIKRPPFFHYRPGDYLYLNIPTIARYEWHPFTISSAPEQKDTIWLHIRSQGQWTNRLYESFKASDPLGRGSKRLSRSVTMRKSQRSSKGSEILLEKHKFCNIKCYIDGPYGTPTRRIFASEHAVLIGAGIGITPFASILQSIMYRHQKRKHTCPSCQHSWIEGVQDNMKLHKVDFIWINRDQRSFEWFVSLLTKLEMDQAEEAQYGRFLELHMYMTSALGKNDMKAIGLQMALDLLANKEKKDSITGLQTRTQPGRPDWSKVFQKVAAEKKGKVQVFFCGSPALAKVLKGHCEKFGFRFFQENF
Chain of NADPH oxidase 2 (Homo sapiens) (P04839 whole entry, looked up): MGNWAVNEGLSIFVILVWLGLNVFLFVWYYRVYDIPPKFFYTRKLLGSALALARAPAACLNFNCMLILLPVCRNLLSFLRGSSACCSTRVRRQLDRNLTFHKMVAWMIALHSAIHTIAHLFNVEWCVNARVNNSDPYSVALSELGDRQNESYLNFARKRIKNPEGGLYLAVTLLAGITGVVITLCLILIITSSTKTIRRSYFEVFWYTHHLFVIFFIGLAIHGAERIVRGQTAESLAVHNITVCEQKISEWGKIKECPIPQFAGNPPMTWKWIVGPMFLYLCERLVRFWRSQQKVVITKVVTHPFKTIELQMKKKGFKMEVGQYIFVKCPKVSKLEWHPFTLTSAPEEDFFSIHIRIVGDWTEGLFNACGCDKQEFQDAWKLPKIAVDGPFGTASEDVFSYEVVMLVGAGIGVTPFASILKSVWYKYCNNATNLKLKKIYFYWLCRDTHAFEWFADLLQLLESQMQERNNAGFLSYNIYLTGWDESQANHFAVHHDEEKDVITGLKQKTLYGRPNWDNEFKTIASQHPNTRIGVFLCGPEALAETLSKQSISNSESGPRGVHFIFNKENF

As to `OCc1ccc(-c2cc[n+](Cc3cccc(OC(F)(F)F)c3)cc2)cc1`, the z-score in [1] was 0.0027 (inactive); in assay [3], 0.51 (inactive); in assay [4] it was 0.409 (inactive); in [5] it was -0.445 (inactive); in assay [6], -0.0616 (inactive); in assay [7] it was -0.104. In addition, the z-score was -0.316 (inactive) in assay [8], -0.0783 (inactive) in assay [9] and -3.79 in [10]. In [2], this compound gave a composite z-score of 0.423.
Consider `O=C1CSC(c2cccc([N+](=O)[O-])c2)N1c1ccccc1` (stereo not given), for which the z-score in [1] is 0.0188 (inactive); in [3] it was 0.0361 (inactive); in [4], 0.111 (inactive); in assay [5], 0.708 (inactive); in [6] it was -0.139 (inactive); in assay [7], -0.0619. Moreover, the z-score in assay [8] was -0.276 (inactive); in assay [9], -0.0621 (inactive); in [10] it was 0.509. Besides, the composite z-score in assay [2] came to 0.0163.
As to `COc1cccc(C)c1NC(=O)O[C@H]1[C@H](OC(=O)Nc2ccccc2)[C@H](OC(=O)Nc2ccccc2)[C@@H](OC)O[C@@H]1CO`, the z-score was -1.05 (inactive) in assay [1]; 7.38 (inactive) in assay [3]; 1.34 (inactive) in [4]; -0.446 (inactive) in assay [5]; 0.89 (inactive) in assay [6]; -0.26 in [7]. Besides, the z-score in assay [8] was 0.0936 (inactive); in [9], -0.91 (inactive); in [10], -0.89. Further, the composite z-score in assay [2] is 0.211.
As for `CC(C)CN1C(=O)[C@@]2(Cc3ccccc31)c1ccccc1C(=O)N(Cc1ccccc1)[C@H]2c1ccc(CO)cc1`, the z-score is -0.731 (inactive) in assay [1]; 0.0889 (inactive) in [3]; -0.719 (inactive) in [4]; 0.27 (inactive) in assay [5]; 0.157 (inactive) in assay [6]; 0.148 in assay [7]. For the same compound, the z-score is 0.439 (inactive) in assay [8], -0.348 (inactive) in [9] and -0.498 in assay [10]. Further, the composite z-score in assay [2] is -0.702.
Consider `CN(C)C(=O)[C@@]1(Cc2ccccc2N=[N+]=[N-])N=C(c2ccc(OCCCO)cc2)O[C@H]1c1ccccc1N=[N+]=[N-]`, for which the z-score in assay [1] is 0.0086 (inactive); in assay [3], 31.3 (active); in [4], 29.7 (active); in assay [5], 2.54 (inactive); in assay [6], 3.39 (inactive); in [7] it was 0.246. Besides, the z-score in assay [8] is -1.34 (inactive); in assay [9], -0.493 (inactive); in [10], -2. Besides, in [2], the composite z-score was -0.213.
On to `[N-]=[N+]=Nc1ccccc1[C@@H]1OC(c2ccc(OCCCO)cc2)=N[C@]1(CCS(=O)(=O)c1ccccc1)C(=O)NCc1ccccc1`, for which the z-score in assay [1] was 0.871 (inactive); in [3] it was 28 (active); in assay [4] it was 23.5 (active); in assay [5], 1.29 (inactive); in [6] it was 4.33 (inactive); in [7] it was -0.309. Moreover, the z-score in assay [8] is -1.86 (inactive); in [9], 0.642 (inactive); in [10], 1.15. Also, the composite z-score in [2] turned out to be 1.01.
With `COCCOC(=O)N1C(=O)[C@@]2(c3cc(C#Cc4ccc(OC)cc4)ccc31)[C@H](C(=O)N1CCc3cc(OC)c(OC)cc3C1)[C@H]1C(=O)O[C@H](c3ccccc3)[C@H](c3ccccc3)N1[C@@H]2c1ccc(O)cc1`, the z-score in assay [1] was 0.515 (inactive); in assay [3], 1.74 (inactive); in assay [4], 0.402 (inactive); in assay [5] it was 0.295 (inactive); in assay [6], 0.285 (inactive); in [7] it was 0.269. Moreover, the values for the z-score in assay [8], in assay [9] and in assay [10] were 0.987 (inactive), -1.37 (inactive) and 0.321, respectively. The compound also had a composite z-score in assay [2] of 1.05.
Take `CN1C(=O)C2C=CC(C(O)C3CCCCC3)N(N(c3ccccc3)c3ccccc3)C2C1=O` (stereo not given): the z-score in [1] was -1.11 (inactive); in assay [3] it was 0.801 (inactive); in assay [4], 1.09 (inactive); in [5] it was 0.332 (inactive); in assay [6], 0.926 (inactive); in assay [7], -1.47. Besides, the z-score in assay [8] was -0.557 (inactive); in assay [9], -0.635 (inactive); in assay [10] it was -0.0135. In [2], the composite z-score was 0.344.
Consider `CCC[C@@H]1C[C@@]1(CCC)[C@@H](NC(=O)c1cccs1)c1ccc(Cl)cc1`, for which the z-score in assay [1] is -0.26 (inactive); in [3], -0.119 (inactive); in assay [4], -0.639 (inactive); in assay [5], 0.307 (inactive); in assay [6], 0.0519 (inactive); in assay [7], -0.392. For the same compound, the z-score in assay [8] is -1.47 (inactive); in [9] it was -0.556 (inactive); in [10], 0.684. Besides, in [2], the composite z-score was found to be 0.0319.
For the compound `CC(=O)NCCCC[C@@H]1NC(=O)[C@@H]2C[C@H](C(=O)NCCCC[N+](C)(C)C)[C@H](c3cccc(OCCO)c3)N2C1=O`, the z-score in assay [1] was -0.832 (inactive); in assay [3], 1.63 (inactive); in assay [4] it was 0.372 (inactive); in assay [5] it was -0.122 (inactive); in assay [6], 0.154 (inactive); in [7], -0.246. The z-score in assay [8] is 0.151 (inactive); in assay [9] it was -0.0151 (inactive); in assay [10], 1.29. Moreover, the composite z-score in assay [2] came to 0.206.

Values taken from PubChem BioAssay.
